# Measurements published in PubChem BioAssay AID623957 (NMMLSC, 2012).
# Active and inactive are the calls of the source.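 Rule for the calls: active = compounds whose fitted half-maximal concentration for lowering the signal is under 100 µM; inactive = the rest.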
# Assay: compound effect on K562 vector-control line – cell-based, flow cytometry, cherry pick set 1, counter-screen for ABCB6 inhibitor project, dose response (AID 623957)
smiles,measurement,value
C[N+](C)(C)CC1CCCC(C[N+](C)(C)C)C1=O (stereo unspecified),outcome,inactive
